The record followed here is PubChem BioAssay.

A number with no mark means an inactive call.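 The calls were made as follows: active = viability loss from added drug above about 55%, and viability with drug at most 40%, in both replicates (limit read from the data, passing the limit was not always enough); inconclusive = both conditions met in only one replicate; inactive = neither replicate meets both conditions.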

This assay is described as follows: reversal of MRP1-mediated doxorubicin resistance, pilot screen, H69AR cells, doxorubicin co-treatment (AID 601). The following applies: H69AR cells + 2 uM doxorubicin, CellTiter-Glo, 72 h; at 10 µM; hits give high values. In general terms: Cellular ATP, detected with luciferase, serves as a proxy for viable cell number.
Take `CC1(C)CC(=O)C2=C(C1)N(Cc1ccco1)C(=O)C2(NC(=O)C1CCCCC1)C(F)(F)F` (centres undefined): the differential viability (reversal) is 10.7%.
To `C=CCn1c(=S)[nH]c2nc3c(cc2c1=O)COC(C)(C)C3` belongs 5.84%; to `CC(=O)Nc1ccc(S(=O)(=O)N(CC(=O)O)Cc2ccccc2)cc1`, -6.14%.
To `Cc1cccc2cc(C#N)c(SCCN3CCCCC3)nc12` belongs -10%; to `CSc1nnc(-c2cnccn2)n1C`, 0.99%; to `COc1ccccc1NC1=NC2(CCCC2)N=C(N)N1`, 8.79%.
Take `CC(C)C(c1nnnn1C1CCCC1)N1CCCc2ccccc21` (centres undefined): the differential viability (reversal) is -6.77%.
As for `COc1cc(NC(=O)c2cc(-n3cnnc3)ccc2Cl)cc(OC)c1`, the differential viability (reversal) was 19.9%.
The result for `Cc1ccc(OCc2nnc(SCC(=O)N3CCOCC3)n2C)cc1` reads 17.4%; that for `CCc1nc(C)ccc1OCC(=O)O`, -12.6%.
Take `CCCOc1ccc(N2C(=O)CC(NCCCN3CCC(C(N)=O)CC3)C2=O)cc1` (centres undefined): the differential viability (reversal) was -3.32%.
For `CC1CCCCN1CCNS(=O)(=O)c1ccc2c(c1)oc(=O)n2C` (centres undefined), the differential viability (reversal) was 7.79%.
As to `COc1cccc(C(c2nnnn2Cc2ccccc2)N2CCN(C(=O)c3ccco3)CC2)c1OC` (centres undefined), the differential viability (reversal) was -9.06%.
Turning to `COc1ccc(S(=O)(=O)N2CCC(C(=O)NCc3ccco3)CC2)cc1`, the differential viability (reversal) is -1.91%.
The result for `CSC1CCCCC1(O)CSc1nc2c(cc1C#N)CCCC2` (centres undefined) reads -2.66%; that for `CCSc1nnc(NC(=O)c2cc(C)oc2C)s1`, 12.6%; that for `COC(=O)c1ccc(CN(c2ccccc2OC)S(=O)(=O)c2cccs2)o1`, -15.4%.
For `O=C1c2cccnc2C(=O)N1c1cccc(-c2nc3ccccc3o2)c1`, the differential viability (reversal) is 6.53%.
The result for `COc1ccc(S(=O)(=O)Nc2ccc3c(c2)OCO3)cc1Cl` reads 5.36%.
`CC1CC(C)CN(CCCNC(=O)c2ccc3c(c2)NC(=O)C(N2CCCCC2)S3)C1` (centres undefined): the differential viability (reversal) was 4.94%.
On to `Cc1cc(NC(=O)C2CCCC2)nc2c1c(=O)oc1ccccc12`, for which the differential viability (reversal) was -24.9%.
Regarding `Cc1cccc(NC(=O)CN(C)S(=O)(=O)c2ccccc2)n1`, the differential viability (reversal) was 9.79%.
To `O=C1c2ccccc2C(=O)N1CCCCN1CCN(CCCCN2C(=O)c3ccccc3C2=O)CC1` belongs 12.7%; to `CCOC(=O)c1sc(NS(=O)(=O)c2ccc(NC(C)=O)cc2)nc1C`, 7.92%; to `O=C(NCc1ccc(F)cc1)c1cc(-c2ccco2)on1`, -8.09%.
Take `COc1cccc(C(=O)Nc2cccc(C(=O)N3CCOCC3)c2)c1`: the differential viability (reversal) is 13%.
For the compound `Cc1nc(SCC(=O)c2c[nH]c3ccccc23)n[nH]1`, the differential viability (reversal) was 14.5%.
As to `CCOC(=O)C1CCN(S(=O)(=O)c2cccc(-c3csc(C)n3)c2)CC1`, the differential viability (reversal) was 5.91%.
In the case of `COc1ccc2c(c1)CCc1c(C(=O)N3CC4(C)CC3CC(C)(C)C4)noc1-2` (centres undefined), the differential viability (reversal) is 0.855%.
As to `C=CCn1c(SCc2cc(=O)n3ccsc3n2)nnc1C1CCCCC1`, the differential viability (reversal) was 17.5%.
The result for `CCOC(=O)C1C(=O)NC(SCC(=O)Nc2nccs2)=C(C#N)C1c1ccccc1OCC` (centres undefined) reads -1.05%; that for `Cc1ccc(-c2nc(-c3cccnc3)no2)c(C)c1`, -0.56%.
To `COC(=O)c1[nH]c(C)c(/C(O)=C2\C(=O)C(=O)N(CCCN3CCOCC3)C2c2ccccn2)c1C` (centres undefined) belongs 7.94%.
The result for `CCOc1ccccc1NC(=O)CCSc1nc2n[nH]c(C)c2c(=N)n1-c1ccccc1Cl` reads 0.49%; that for `CC(=O)c1cc(-c2ccccc2)n(CC(=O)N2CCN(C3CCCC3)CC2)c1C`, -0.095%.
On to `O=c1ccn(Cc2ccccc2Cl)cc1`, for which the differential viability (reversal) is 9.77%.
As to `COC(=O)c1c(C(=O)OC)n(CCCN)c2ccc(C)cc12`, the differential viability (reversal) was 4.39%.
With `CN(CC(=O)Nc1ccccc1Cl)C(=O)COC(=O)CNC(=O)c1ccc(Br)o1`, the differential viability (reversal) is 14.3%.
To `O=C(CN1C(=O)CC(c2ccccc2)=Nc2ccccc21)NCc1ccco1` belongs 12.9%.
